Shown are actives, neighbours in structure and some others; about 3.5% of the full set was active somewhere.
GPR151 activ = activators of human GPR151, primary screen, cell-based, PathHunter beta-arrestin, luminescence; activation, % at 11.2 µM; PathHunter beta-arrestin GPR151 cells; AID 1508602, 2020; actives 1% (n = 650,000); G-protein coupled receptor 151 (Homo sapiens), Q8TDV0; in the data active = activation above about 4.9%;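 note: 0% = median of compound wells and 100% = cells with positive control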
TEAD-YAP inh = TEAD-YAP interaction inhibition, primary screen, TEAD-YAP interaction inhibitor project, luminescence, HEK-TIYL cells | inhibition, % at 9.12 µM | AID 1259422, 2018 | TEAD-Gal4/YAP UAS-luciferase luminescence | actives 1.4% (n = 640,000); in the data active = inhibition above about 32%;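 note: 0% = median of test compound wells and 100% = reference inhibitor wells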
FBW7 activator = FBW7 E3 ligase activators, primary screen, biochemical, AlphaScreen, human; F-box/WD repeat-containing protein 7 (Homo sapiens), Q969H0; AlphaScreen FBW7–phospho-cyclin E peptide binding, activator screen; normalized activity (activation), % at 26.1 µM; actives 0.13% (n = 650,000); AID 1259310, 2017; in the data active = normalized activity above about 1.9%;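 note: purified mutant Fbw7 with reduced substrate affinity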
MITF inh = MITF inhibitors, primary screen, biochemical, AlphaScreen, human. Microphthalmia-associated transcription factor (Homo sapiens), O75030. AlphaScreen MITF homodimerization, bead proximity signal. inhibition, % at 2.6 µM. actives 0.91% (n = 650,000); in the data active = inhibition above about 50%;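 note: 0% = vehicle wells with protein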
GPR151 conf act = GPR151 activators, triplicate retest, confirmation, cell-based, PathHunter beta-arrestin, luminescence; GPR151 PathHunter beta-arrestin cells, 90 min; % of EA-reagent control over plate median; 6,700 tested, under 10 active; shares compounds with GPR151 activ; activation, % at 11.2 µM; AID 1508609, 2020;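 active = mean percent activation across replicates above the confirmation screen cutoff of 4.91%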
GPR119 counter = GPR119 activators in beta-arrestin cells, counter-screen for GPR151 activator project, cell-based, PathHunter beta-arrestin, luminescence, triplicate; actives 0.3% (n = 6,700); AID 1508611, 2020; activation, % at 11.2 µM; 90 min; 0 = compound-well median, 100 = enzyme-acceptor control; shares compounds with GPR151 activ;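 active = mean percent activation in the counterscreen above 29.09%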;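 note: counterscreen on off-target GPR119 to flag nonselective hits from the GPR151 activator screen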
* = called active by the depositor; / = no result shown.

SMILES	GPR151 activ	TEAD-YAP inh	FBW7 activator	MITF inh	GPR151 conf act	GPR119 counter
COc1ccc(S(=O)(=O)N(C)CC(=O)Nc2cccc(OC)c2)cc1	6.2*	-0.6	0.1	8.6	-0.3	-9.8
COC(=O)c1c(NC(=O)c2ccc(-c3ccccc3)cc2)sc(Cc2ccccc2)c1C	0.7	-15.2	0.1	4.5	/	/
COC(=O)c1c(NC(=O)CSc2nnc(N)s2)sc(C)c1C	0.9	1.0	-0.1	-1.6	/	/
Cc1ccc(C(=O)NN=C2CCN(C)CC2)cc1	0.0	-9.9	0.0	-19.8	/	/
COc1ccc(NC2=C(C(C)=O)C(c3ccc(N(C)C)cc3)C(C(C)=O)C(C)(O)C2)cc1 (stereo not drawn)	12.5*	3.1	-0.1	1.4	0.7	13.0
O=C(CNCCc1ccccc1)Nc1ccccc1N1CCCCCC1	3.2	-8.5	-0.2	24.5	/	/
Cc1noc(C)c1S(=O)(=O)N1CCCC(N2CCOCC2)C1 (stereo not drawn)	-2.0	-3.2	-0.2	-3.2	/	/
NC(CC(=O)O)C(=O)O (stereo not drawn)	7.8*	-16.6	-0.1	12.4	0.4	3.2
COc1cccc(CNC(=O)CSc2nc3c(oc4ccccc43)c(=O)n2CCCOC(C)C)c1	6.5*	1.3	-0.1	2.4	-0.6	-12.6
CCOC(=O)/C(C#N)=C(\C)c1ccccc1	7.0*	-4.7	0.2	6.7	1.5	8.3
C=CCn1c(SCC(=O)OC)nc2sc3c(c2c1=O)CC(C(C)C)OC3 (stereo not drawn)	-0.1	-6.8	0.8	3.8	/	/
COCCNC(=O)CC(=O)N/N=C/c1ccccc1O	0.4	0.1	-1.6	16.7	/	/
COCCOC(=O)C1=C(C)N=C2SCCC(=O)N2C1c1ccccc1Br (stereo not drawn)	1.5	-0.3	0.2	-24.9	/	/
CC(C)CCn1nc(C(=O)NN)c2ccccc2c1=O	6.0*	-2.6	0.1	1.1	0.7	7.1
CCCN(CCC)S(=O)(=O)c1ccc(NC(=O)CCc2ccccc2)cc1	7.6*	10.7	0.1	-2.9	0.4	-7.4
CCOc1cc(OCC)c(C=O)cc1Br	6.3*	0.5	0.0	5.4	-1.7	-10.5
COc1ccc(CCNSc2ccccc2[N+](=O)[O-])cc1OC	0.0	0.8	0.4	-2.5	/	/
COc1cc(NC(=O)CN(C)S(=O)(=O)c2ccc3ccccc3c2)c(OC)cc1Cl	5.8*	-1.7	0.1	0.4	-1.4	-15.7
COc1cc(C)c(C)cc1S(=O)(=O)NC1CCCCC1C (stereo not drawn)	8.8*	1.7	-0.1	5.0	0.2	7.9
CC(C)c1ccc(NC(=O)CSc2nnc(-c3ccc(Cl)cc3Cl)o2)cc1	-0.2	0.8	-0.1	2.2	/	/
Cc1ccc(Nc2c(-c3ccc(N4CCOCC4)cc3)nc3c[n+](CC(N)=O)ccn23)cc1	5.1*	-10.5	0.0	15.5	0.2	0.8
COc1ccc(CN2CCN(Cc3ccc(SC)cc3)CC2)c(OC)c1OC	0.3	13.9	-0.3	27.2	/	/
Cc1ccc(C(=O)N/C(=C\c2ccc(F)cc2)C(=O)NCCCn2ccnc2)cc1	-1.4	-1.4	-0.1	-1.3	/	/
O=C1N[C@@H](Cc2ccc(O)cc2)C(=O)N2CCN(Cc3ccc(F)c(F)c3)C[C@H]12	-0.6	4.4	-0.2	4.0	/	/
CCOC(=O)c1[nH]c(C)c(C(=O)OCc2nc3ccc(Cl)cc3n2CCO)c1C	6.3*	56.4*	-0.1	-2.2	0.8	-2.5
FC(F)(F)c1nnc2c3ccccc3c(NC3CC3)nn12	7.3*	1.5	-0.2	6.3	0.3	8.5
CN(C)S(=O)(=O)c1ccc(Cl)c(NC(=O)CN2CCNC(=O)C2)c1	5.2*	-7.6	0.2	-14.1	0.4	7.1
